D1 PAM = potentiators of human D1 dopamine receptor; P21728; HEK293 TREx D1 cells, calcium flux, dopamine EC20 potentiation; potentiation, % at 10 µM; hit rate 0.036% among 360,000; AID 504651; in the data active = potentiation above about 30%
Target sequence (P21728 whole entry, looked up): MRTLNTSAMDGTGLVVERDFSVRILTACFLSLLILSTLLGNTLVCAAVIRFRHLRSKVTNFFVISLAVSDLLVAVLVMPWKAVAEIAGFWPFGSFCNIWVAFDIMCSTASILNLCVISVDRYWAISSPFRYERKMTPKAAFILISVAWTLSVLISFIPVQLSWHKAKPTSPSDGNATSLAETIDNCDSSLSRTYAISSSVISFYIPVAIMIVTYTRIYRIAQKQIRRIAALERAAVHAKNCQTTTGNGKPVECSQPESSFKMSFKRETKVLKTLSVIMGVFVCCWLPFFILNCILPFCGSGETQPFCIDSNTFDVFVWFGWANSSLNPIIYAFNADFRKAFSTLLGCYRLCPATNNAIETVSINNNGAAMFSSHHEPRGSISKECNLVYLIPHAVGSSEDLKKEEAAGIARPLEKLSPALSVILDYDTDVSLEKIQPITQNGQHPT
D1 ag = human D1 receptor agonism; HEK293 T-REx D1 cells, calcium flux, agonist mode; activation, % at 2 µM; hit rate 1% among 360,000
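Tetracycline-induced HEK293 TREx D1 cells, force-coupled to calcium signalling, were dye-loaded with a no-wash calcium kit. Compound was pin-added after a 10 s baseline. Fluorescence was read kinetically at 1 cycle/s for 180 s, with calcium rises flagged as agonism.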
TRHR agonist = activates the human TRH receptor; P34981; TRHR cells, calcium flux fluo-8, FDSS agonist mode; activation, % at 2 µM; hit rate 0.18% among 360,000
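TRHR-expressing cells loaded with fluo-8 calcium dye; 23 nL library compound pin-transferred, kinetic FDSS fluorescence (Ex 480/Em 530) recorded about 180 s for agonist-induced calcium release, before a 10 nM TRH EC20 addition for potentiator mode.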
D1 antag = blocks dopamine activation of the human D1 receptor | HEK293 TREx D1 cells, calcium flux, dopamine EC80; hits give low values | P21728 | hit rate 3.2% among 360,000 | AID 504652 | activity change, negative = inhibition, % at 10 µM; in the data active = activity change below about -30%
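Antagonism measured as reduced calcium response to an EC80 dopamine addition following 180 s compound pre-read; cells were inducible HEK293 Trex D1 plated overnight at 30 C, read kinetically at 1 cycle/sec.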
TRHR PAM = allosteric enhancers of human TRH receptor; P34981; TRHR cells, fluo-8 calcium fluorescence, EC20 TRH enhancement; enhancement, % at 2 µM; hit rate 0.66% among 360,000; AID 493056; in the data active = enhancement above about 30%
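Enhancer read-out: after compound pinning and an initial kinetic agonist-mode read, an EC20 of TRH (10 nM final) was injected and fluo-8 calcium signal (Ex 480/Em 530) followed at 1 s/cycle for 100 cycles in TRHR-expressing cells.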
Glioma ERSR ind = inducers of ER stress response in human glioma cells; U87-MG GRP78 promoter luciferase reporter, 16 h; Potency, µM, usual class: activators; hit rate 0.02% among 420,000; active = well fitted activation curve with a large enough effect; inconclusive = small, poorly fitted or top-dose-only effect; inactive = no such curve, though single readings can be large or run the other way; note: series mostly up to about 76 µM; nearly all actives have a fitted effect of over 35% in size
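ERSR induction read as luciferase luminescence (Bright-Glo, 10 min at room temperature) in stably transfected human U87-MG glioma cells exposed to compounds for 16 h, using GRP78 as sensor.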
Numbers stand for hits; n = inactive; u = inconclusive; x = not tested or not shown; ! = not confirmed by another sample. Only some compounds are listed: those with a hit (about 4% of all), similar ones and a draw of the others. Cut-off read from the data, not from the text of the source, unless noted: active = activation above about 30%; inactive = the rest.

SMILES	D1 PAM	D1 ag	TRHR agonist	D1 antag	TRHR PAM	Glioma ERSR ind
CN1CCN(CC(=O)NC(=O)NC2CCCCC2)CC1	n	n	n	n	n	n
O=C(CNc1ccc2ccccc2c1)N/N=C/c1ccc([N+](=O)[O-])o1	n	n	n	n	n	n
Cc1ccccc1CC1C(=O)Nc2ccc(Br)cc21 (configuration not stated)	31.7	48.2	n	n	n	x
O=C(CCN1C(=O)C2CCCCC2C1=O)Nc1nc2c(F)cc(F)cc2s1 (configuration not stated)	n	n	n	n	n	n
CC(=O)NNC(=S)NC(=O)C(c1ccccc1)c1ccccc1	n	n	n	n	n	n
CC(C)(C)c1ccc(S(=O)(=O)N(CCCN2CCOCC2)Cc2cccs2)cc1	n	n	n	-33	n	n
Cc1ccc2c(c1)N(C(=O)CCC(=O)N1CCN(c3cccc(C)c3C)CC1)CCO2	n	n	n	n	n	n
OC(C#CCN1CCCC1)(c1ccccc1)c1ccccc1	n	n	n	n	n	n
COc1ccc(-c2noc(-c3ccc(NCC4CCCO4)c([N+](=O)[O-])c3)n2)cc1 (configuration not stated)	n	n	n	-58	n	n
COc1ccc(N2CCN(C(=O)CCC(=O)N3CCOc4ccc(C)cc43)CC2)cc1	n	n	n	-34	n	n
CCn1cc(C(=O)OCC(=O)N(C)C2CCS(=O)(=O)C2)c(=O)c2ccc(C)nc21 (configuration not stated)	n	n	n	n	31	n
Cc1cc(N2CCN(C)CC2)nc2ccc(NC(=O)c3ccccc3F)cc12	n	n	n	-41.8!	n	n
COc1ccccc1-c1ccc(Nc2cccc(C(F)(F)F)c2)nn1	n	n	n	n	n	n
Clc1ccc(-c2nc3nc4ccccc4nc3n2Cc2ccco2)cc1	n	n	n	-41.0	n	n
CCN1CCN(c2cc(C)c3cc(NC(=O)c4ccncc4)ccc3n2)CC1	n	n	n	n	n	n
CC1Cc2ccccc2N1C(=O)CN(C)CC(=O)Nc1ccc(F)cc1 (configuration not stated)	n	n	n	n	n	n
Cc1nn(C)cc1CNC(=O)C1C2CCC(C2)C1C(=O)O (configuration not stated)	n	n	n	-32	n	x
COc1ccc(CNCc2ccccc2C(F)(F)F)cc1	n	n	n	n	n	n
CCN1CCN(Cc2c(O)ccc3oc(C)c(C(=O)Nc4cccc(Cl)c4C)c23)CC1	n	n	n	n	n	n
CCc1ccc2occ(CC(=O)Nc3nnc(SC)s3)c2c1	n	n	n	n	n	n
N#C/C(=C(/O)COc1ccccc1)c1nc2ccccc2s1	n	n	n	-42.4	n	n
COC(=O)c1[nH]c2cccc(OC)c2c1NC(=O)CCN1CCC(C)CC1	n	n	n	n	n	n
COc1cccc(CNC(=O)Cn2c(=O)oc3cc(S(=O)(=O)N4CCCCCC4)ccc32)c1	n	n	n	n	n	n
COc1ccc(-n2nnnc2SCC(=O)Nc2cccc(C)n2)cc1OC	n	n	n	n	n	n
COC(=O)c1sc2cc(C(F)(F)F)cnc2c1-c1ccccn1	n	n	n	n	31	n
CC(NS(=O)(=O)c1ccc(Br)cc1)c1ccccc1 (configuration not stated)	n	n	n	-34	n	n
CCN1C(=O)[C@H]2[C@H]3[C@H](O)[C@H](O)C/C(=N/OC/C=C(\C)CCC=C(C)C)[C@@H]3CC[C@@H]2C1=O	x	x	x	x	x	n
Cc1cccc(NC(=O)c2cccc(OC(=S)N3CCOCC3)c2)c1C	n	n	n	-32.2	n	n
O=C(Nc1cccc(-c2nc3ccccc3s2)c1)c1cc(=O)c2ccccc2o1	n	n	n	n	n	n

Screening data from PubChem.
